The record followed here is publication PMC5540273 (PLoS ONE, 2017).
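Also: KINOMEscan kinase panel screen.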

In the experiment the test system is LIMK1. The note with it: concentration: 1 μM, replicates: in singlicate; n = 1.
As for `COC(=O)C(Cc1ccccc1)NC(=O)NC1CCN(c2ccnc(Nc3ccc(F)cc3)n2)C1` (centres unmarked) [GSK1379714], the “%Inh” value is recorded as 0%. Then `CSc1ccc(-c2nc3n(c2-c2ccncc2)CCC3)cc1` [SKF-105561], with 0%; and `COc1ccc(Nc2nccc(N3CCC(NC(=O)c4cc5ccccc5s4)C3)n2)cc1` (centres unmarked) [GSK1379738], with 8%; and `Cc1ccc(NC(=O)Nc2ccc(Cl)cc2)cc1-c1ccc(C(=O)Nc2ccncc2)cc1` [GSK1398472], with 28%. For `CC(C)c1ccc(O)cc1Nc1ccnc2ccc(C(F)(F)F)cc12` [GW482059] the value was 0%. Consider `COC(=O)c1cccc(NC(=O)NC2CCN(c3ccnc(Nc4ccc(F)cc4)n3)C2)c1` (centres unmarked) [GSK1379725], for which the “%Inh” value amounted to 0%. For `O=c1cc(N2CCOCC2)nc2n(Cc3ccccc3F)ccn12` [GSK2297428] the value was 0%.

Take `Cc1ccccc1-c1cc(-c2c[nH]nc2-c2ccccn2)ccn1` [GW680061]: the “%Inh” value was found to be 0%. For `COc1ccc(Nc2nccc(NCCNC(=O)Nc3cc(C)ccc3C)n2)cc1` [GSK1379899] the value was 0%; for `FC(F)(F)c1ccccc1-c1cc(-c2c[nH]nc2-c2ccccn2)ccn1` [GW679396], 0%. As for `Cc1ccccc1Cn1ccn2c(=O)cc(N3CCOCC3)nc12` [GSK2269905], the “%Inh” value is given as 18%. Then `Cc1ccc(NC(=O)Nc2ccc(Cl)c(C(F)(F)F)c2)cc1-c1ccc(C(=O)Nc2ccncc2)cc1` [GSK1398470], with 28%; and `CCc1ccc(-c2ccc3c(c2)-c2n[nH]cc2S(=O)(=O)N3C)cc1`, with 0%; and `CNCc1ccc2nc(NC(=O)c3ccc(C(C)(C)C)cc3)cn2c1`, with 5%.
